# Data published in PubChem BioAssay (Tox21).
# “And” between values parts separate entries of the source, which are not always exact repeats. Identical values can stand only once. Results filed as inconclusive are left out. A call without a number means that no potency is given here. A structure can be active in one record and inactive in another. The source made the active and inactive calls. Unless noted, calls follow the shape of the full dose curve.
# Experiments:
# [1] = qHTS assay to identify small molecule agonists of the peroxisome proliferator-activated receptor delta (PPARd) signaling pathway - cell viability counter screen (AID 743211; active = well fitted curve in the direction sought with a large enough effect in the repeat runs; an effect the other way counts as inactive or inconclusive; also: nearly all actives have a fitted effect of over 55% in size; also: potency is read from the fitted curve at half-maximal effect)
# In short: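 Multiplexed format: after the 2 h room-temperature LiveBLAzer B/G FRET step, CellTiter-Glo was added to the same wells. Luminescence after 30 min gave cell viability; compound exposure was 17 h at 37C.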
# [2] = biological target: Peroxisome proliferator-activated receptor delta (Homo sapiens) (UniProt Q03181); experiment: qHTS assay to identify small molecule agonists of the peroxisome proliferator-activated receptor delta (PPARd) signaling pathway (AID 743212);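 also: HEK293H cells with PPARd UAS beta-lactamase reporter GeneBLAzer system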
# In short: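 Beta-lactamase reporter readout: a ratiometric FRET signal from the LiveBLAzer substrate after 2 h at room temperature. Compound exposure at 37 °C in PPARδ-bla HEK293H cells driven by an upstream activator sequence.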
# [3] = qHTS assay to identify small molecule antagonists of the peroxisome proliferator-activated receptor delta (PPARd) signaling pathway - cell viability counter screen (AID 743213; active = well fitted curve in the direction sought with a large enough effect in the repeat runs; an effect the other way counts as inactive or inconclusive; also: nearly all actives have a fitted effect of over 50% in size)
# In short: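 CellTiter-Glo was added to PPARd-bla HEK293H wells following 17 h compound treatment in the presence of 300 nM L165041. Luminescence was recorded after 30 min at room temperature.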
# [4] = biological target: Peroxisome proliferator-activated receptor delta (Homo sapiens) (UniProt Q03181); experiment: qHTS assay to identify small molecule antagonists of the peroxisome proliferator-activated receptor delta (PPARd) signaling pathway (AID 743215; active = well fitted inhibition curve with a large enough effect in the signal ratio in the repeat runs, not every such curve was filed as active; the % refers to the signal ratio;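 also: cells stimulated with agonist L165041 at 300 nM final during compound exposure; series mostly up to about 62 µM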)
# In short: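 Agonist L165041 (300 nM final) added with compound to PPARd-bla HEK293H UAS-bla reporter cells; 17 h incubation at 37 C. Read-out: LiveBLAzer FRET substrate, 2 h at room temperature, fluorescence intensity.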
# [5] = qHTS assay to identify small molecule agonists of the farnesoid-X-receptor (FXR) signaling pathway - cell viability counter screen (AID 743218; active = well fitted curve in the direction sought with a large enough effect in the repeat runs; an effect the other way counts as inactive or inconclusive; also: nearly all actives have a fitted effect of over 45% in size; also: potency is read from the fitted curve at half-maximal effect)
# In short: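 Viability counter screen in the same wells: CellTiter-Glo luminescence, 30 min room-temperature incubation, measured after the beta-lactamase read. Cells were GeneBLAzer FXR-UAS-bla HEK 293T, compound-treated 16 h at 37C.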
# [6] = biological target: Bile acid receptor (Homo sapiens) (UniProt Q96RI1); experiment: qHTS assay to identify small molecule agonists of the farnesoid-X-receptor (FXR) signaling pathway (AID 743220; active = well fitted activation curve with a large enough effect in the signal ratio in the repeat runs, not every such curve was filed as active; the % refers to the signal ratio)
# In short: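 FXR-UAS-bla HEK 293T cells carrying a UAS-driven beta-lactamase reporter were plated for 5 h at 37C/5% CO2, then exposed to DMSO-dissolved Tox21 10K compounds for 16 h at 37C. A LiveBLAzer B/G FRET substrate was loaded for 2 h at room temperature before fluorescence reading.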
# [7] = qHTS assay to identify small molecule antagonists of the farnesoid-X-receptor (FXR) signaling pathway - cell viability counter screen (AID 743221; active = well fitted cell-killing curve with a large enough effect in the repeat runs, not every such curve was filed as active; also: nearly all actives have a fitted effect of over 50% in size)
# In short: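 CellTiter-Glo, 30 min RT, luminescence; same wells as the LiveBLAzer FRET read. Cells: FXR-UAS-bla HEK 293T. Treatment: compound with chenodeoxycholic acid 50 uM final, 16 h at 37 C.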
# [8] = biological target: Vitamin D3 receptor (Homo sapiens) (UniProt P11473); experiment: qHTS assay to identify small molecule agonists of the vitamin D receptor (VDR) signaling pathway (AID 743222)
# In short: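 Agonist mode, beta-lactamase reporter: fluorescence from LiveBLAzer B/G FRET substrate (2 h, room temperature) read after 16 h compound treatment at 37 C of VDR-bla cells, which were pre-incubated 4 h after seeding.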
# [9] = qHTS assay to identify small molecule agonists of the vitamin D receptor (VDR) signaling pathway - cell viability counter screen (AID 743224; active = well fitted curve in the direction sought with a large enough effect in the repeat runs; an effect the other way counts as inactive or inconclusive; also: nearly all actives have a fitted effect of over 50% in size; also: potency is read from the fitted curve at half-maximal effect)
# In short: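 Counter screen run in the same wells as the VDR-bla reporter assay: CellTiter-Glo luminescence, 30 min at room temperature, after 16 h compound treatment at 37C of cells pre-plated for 4 h.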
# [10] = qHTS assay to identify small molecule antagonists of the vitamin D receptor (VDR) signaling pathway - cell viability counter screen (AID 743225; active = well fitted curve in the direction sought with a large enough effect in the repeat runs; an effect the other way counts as inactive or inconclusive; also: nearly all actives have a fitted effect of over 50% in size; also: potency is read from the fitted curve at half-maximal effect)
# In short: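 Cytotoxicity toward the VDR-bla HEK 293T line was scored by ATP-based CellTiter-Glo luminescence, read in the wells already used for the beta-lactamase readout after 16 h compound treatment under 3 nM 1-alpha,25-dihydroxyvitamin D3 stimulation.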
# [11] = qHTS assay to identify small molecule agonists of the NFkB signaling pathway - cell viability counter screen (AID 1159515); also: series mostly up to about 61 µM; nearly all actives have a fitted effect of over 55% in size
# In short: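 Read by CellTiter-Glo luminescence (30 min, room temperature) in the wells also used for the beta-lactamase FRET read. ME-180 NFkB-bla cells at 2,000 per well were plated overnight, then exposed to compound for 5 hr at 37 C.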
# [12] = qHTS assay to identify small molecule agonists of the endoplasmic reticulum stress response signaling pathway (AID 1159516; active = well fitted activation curve with a large enough effect in the signal ratio in the repeat runs, not every such curve was filed as active; the % refers to the signal ratio)
# In short: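 Ratiometric FRET readout (405 nm excitation; 460 and 530 nm emission) of a beta-lactamase gene driven by the ER stress response element, after 2 hr substrate loading. HeLa ESRE-bla cells were seeded overnight and treated with compounds for only 5 hr at 37 C.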
# [13] = qHTS assay to identify small molecule agonists of the endoplasmic reticulum stress response signaling pathway - cell viability counter screen (AID 1159517); also: nearly all actives have a fitted effect of over 50% in size; also: potency is read from the fitted curve at half-maximal effect
# In short: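 ESRE-bla HeLa cells (1,500/well) were plated overnight at 37 C and exposed to compounds for 5 hr. After the 2 hr beta-lactamase substrate read, CellTiter-Glo went into the same wells, and luminescence was read after 30 min at room temperature.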
# [14] = qHTS assay to identify small molecule antagonists of the retinoid-related orphan receptor gamma (ROR-gamma) signaling pathway - cell viability counter screen (AID 1159520; active = well fitted curve in the direction sought with a large enough effect in the repeat runs; an effect the other way counts as inactive or inconclusive; also: nearly all actives have a fitted effect of over 50% in size; also: potency is read from the fitted curve at half-maximal effect)
# In short: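 Cytotoxicity was read from cellular ATP (CellTiter-Glo luminescence) after 16 hr at 37 C with 1 uM doxycycline induction. The inducer was added 2 hr after compound transfer to Tet-on ROR gamma CHO cells.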
# [15] = qHTS assay to identify small molecule agonists of the AP-1 signaling pathway - cell viability counter screen (AID 1159525); also: nearly all actives have a fitted effect of over 55% in size
# In short: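 Intracellular ATP by Cell Titer Glo luminescence (30 min, RT) in the same ME-180 AP-1-bla wells after the 5 h compound exposure at 37 °C. Normalised to tetra n-octyl ammonium bromide and DMSO controls.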
# [16] = qHTS assay to identify small molecule agonists of the AP-1 signaling pathway (AID 1159526)
# [17] = biological target: Retinoic acid receptor RXR-alpha (Homo sapiens) (UniProt P19793); experiment: qHTS assay to identify small molecule agonists of the RXR signaling pathway (AID 1159527); also: nearly all actives have a fitted effect of over 35% in size; also: potency is read from the fitted curve at half-maximal effect
# In short: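 Reporter activation is measured as beta-lactamase activity via FRET substrate cleavage (emission 460/530 nm) in HEK 293T cells expressing an RXR-alpha-driven bla construct, following 16 hr compound exposure at 37 C.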
# [18] = biological target: Bile acid receptor (Homo sapiens) (UniProt Q96RI1); experiment: qHTS assay to identify small molecule antagonists of the farnesoid-X-receptor (FXR) signaling pathway (AID 743217; active = well fitted inhibition curve with a large enough effect in the signal ratio in the repeat runs, not every such curve was filed as active; the % refers to the signal ratio)
# In short: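 Antagonist mode: chenodeoxycholic acid at 50 uM final stimulates a UAS-driven beta-lactamase reporter in HEK 293T FXR-bla cells during 16 h, 37C compound exposure. Read-out is FRET substrate fluorescence after 2 h at room temperature.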
# [19] = biological target: Nuclear receptor ROR-gamma (Homo sapiens) (UniProt P51449); experiment: qHTS assay to identify small molecule antagonists of the retinoid-related orphan receptor gamma (ROR-gamma) signaling pathway (AID 1159521; active = well fitted curve in the direction sought with a large enough effect in the repeat runs; an effect the other way counts as inactive or inconclusive; also: nearly all actives have a fitted effect of over 50% in size; also: potency is read from the fitted curve at half-maximal effect)
# In short: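 Readout: ONE-Glo luciferase luminescence, 30 min at room temperature. System: Tet-on RORγ CHO, RORE-LUC. Sequence: compound 2 h, doxycycline 1 uM final, 16 h at 37 C.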
# [20] = biological target: Vitamin D3 receptor (Homo sapiens) (UniProt P11473); experiment: qHTS assay to identify small molecule antagonists of the vitamin D receptor (VDR) signaling pathway (AID 743223; active = well fitted inhibition curve with a large enough effect in the signal ratio in the repeat runs, not every such curve was filed as active; the % refers to the signal ratio)
# In short: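 After VDR-bla cells are plated and left 4 h at 37C, DMSO-dissolved compounds and 3 nM (final) calcitriol agonist are added. Incubation continues 16 h at 37C; FRET beta-lactamase substrate then develops 2 h at room temperature.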
# Sequence of Vitamin D3 receptor (Homo sapiens) (P11473 whole entry, looked up): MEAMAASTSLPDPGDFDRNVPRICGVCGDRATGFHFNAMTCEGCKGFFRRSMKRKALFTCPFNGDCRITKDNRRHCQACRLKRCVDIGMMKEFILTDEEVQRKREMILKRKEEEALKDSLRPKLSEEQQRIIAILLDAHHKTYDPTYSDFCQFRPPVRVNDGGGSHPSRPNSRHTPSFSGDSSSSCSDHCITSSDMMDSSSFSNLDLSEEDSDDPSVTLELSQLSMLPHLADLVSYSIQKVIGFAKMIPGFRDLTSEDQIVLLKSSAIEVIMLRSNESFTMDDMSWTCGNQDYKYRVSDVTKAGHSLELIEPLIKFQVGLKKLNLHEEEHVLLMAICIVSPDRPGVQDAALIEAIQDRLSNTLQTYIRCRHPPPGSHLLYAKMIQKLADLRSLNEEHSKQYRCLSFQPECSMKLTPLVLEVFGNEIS
# Sequence of Peroxisome proliferator-activated receptor delta (Homo sapiens) (Q03181 whole entry, looked up): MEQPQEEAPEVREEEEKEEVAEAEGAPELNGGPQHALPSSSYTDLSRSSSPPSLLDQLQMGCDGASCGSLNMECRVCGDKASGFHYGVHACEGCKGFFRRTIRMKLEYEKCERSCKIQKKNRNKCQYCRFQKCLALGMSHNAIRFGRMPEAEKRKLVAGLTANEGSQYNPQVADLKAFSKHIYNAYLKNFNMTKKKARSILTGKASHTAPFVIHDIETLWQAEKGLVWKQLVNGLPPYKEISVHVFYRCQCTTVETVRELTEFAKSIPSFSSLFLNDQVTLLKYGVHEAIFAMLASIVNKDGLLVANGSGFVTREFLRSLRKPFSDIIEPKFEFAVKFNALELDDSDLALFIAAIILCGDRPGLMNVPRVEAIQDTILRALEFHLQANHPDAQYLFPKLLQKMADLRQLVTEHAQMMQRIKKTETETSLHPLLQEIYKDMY
# Sequence of Retinoic acid receptor RXR-alpha (Homo sapiens) (P19793 whole entry, looked up): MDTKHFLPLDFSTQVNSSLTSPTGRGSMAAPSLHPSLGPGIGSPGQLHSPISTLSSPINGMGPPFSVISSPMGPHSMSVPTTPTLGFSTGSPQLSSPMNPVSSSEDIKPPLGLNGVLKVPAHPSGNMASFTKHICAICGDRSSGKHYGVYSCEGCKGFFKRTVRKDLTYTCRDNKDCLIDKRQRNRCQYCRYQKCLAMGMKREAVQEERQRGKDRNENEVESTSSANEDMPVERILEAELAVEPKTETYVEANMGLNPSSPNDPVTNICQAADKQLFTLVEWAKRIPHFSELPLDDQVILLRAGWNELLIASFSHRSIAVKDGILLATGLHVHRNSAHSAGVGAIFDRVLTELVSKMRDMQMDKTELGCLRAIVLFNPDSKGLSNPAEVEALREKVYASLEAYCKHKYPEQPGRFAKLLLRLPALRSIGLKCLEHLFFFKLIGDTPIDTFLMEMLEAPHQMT
# Sequence of Bile acid receptor (Homo sapiens) (Q96RI1 whole entry, looked up): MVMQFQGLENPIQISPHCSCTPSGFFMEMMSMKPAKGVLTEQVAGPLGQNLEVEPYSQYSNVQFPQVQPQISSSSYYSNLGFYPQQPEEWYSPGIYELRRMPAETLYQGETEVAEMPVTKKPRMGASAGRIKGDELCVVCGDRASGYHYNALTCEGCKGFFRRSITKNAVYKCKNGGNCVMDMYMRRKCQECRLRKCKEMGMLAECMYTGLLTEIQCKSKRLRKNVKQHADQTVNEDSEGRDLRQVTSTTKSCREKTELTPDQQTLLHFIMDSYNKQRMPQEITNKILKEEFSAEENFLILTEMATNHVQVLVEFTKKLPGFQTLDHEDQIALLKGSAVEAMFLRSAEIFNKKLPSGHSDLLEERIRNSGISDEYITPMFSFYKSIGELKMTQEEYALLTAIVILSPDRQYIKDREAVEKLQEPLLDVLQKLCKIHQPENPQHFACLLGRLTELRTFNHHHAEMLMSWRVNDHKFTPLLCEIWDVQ
Compound,Potency [1],Potency [2],Potency [3],Potency [4],Potency [5],Potency [6],Potency [7],Potency [8],Potency [9],Potency [10],Potency [11],outcome [12],Potency [13],Potency [14],Potency [15],Potency [16],Potency [17],Potency [18],Potency [19],Potency [20]
OCCN1CCNCC1,inactive,inactive,inactive,inactive,inactive,inactive,inactive,inactive,inactive,inactive,inactive,inactive,inactive,60.5 µM (active) and inactive,inactive,inactive,inactive,,,
CC(C)(C)NCC(O)c1cc(O)cc(O)c1 (stereo unspecified),inactive,,inactive,,,,inactive,,inactive,0.0019 µM (active),inactive,inactive,inactive,inactive,inactive,inactive,inactive,,,
CC(=O)Nc1ccc(C(=O)CCl)cc1,inactive and 49 µM (active),inactive,,inactive,inactive and 54.9 µM (active),,inactive,inactive,inactive and 54.9 µM (active),inactive,inactive,inactive,inactive and 27.5 µM (active),inactive and 13.7 µM (active),inactive,inactive,11 µM (active),inactive,,
NC12CC3CC(CC(C3)C1)C2,inactive,inactive,,inactive,inactive,,inactive,inactive,inactive,inactive,inactive,inactive,inactive,inactive,inactive,inactive,inactive,,,
COC(=O)[C@H]1[C@H]2C[C@@H]3c4[nH]c5cc(OC)ccc5c4CCN3C[C@H]2C[C@@H](OC(=O)c2cc(OC)c(OC)c(OC)c2)[C@@H]1OC,17.9 µM (active),,,inactive,22.5 µM (active),,inactive,,,inactive and 31.8 µM (active),inactive,inactive,inactive,inactive,inactive,inactive,,,30.6 µM (active) and 28.1 µM (active),
CC(C)(O)CCC(C)(C)O,inactive,inactive,inactive,inactive,inactive,,inactive,inactive,inactive,inactive,inactive,inactive,inactive,inactive,inactive,inactive,inactive,,,inactive
O=C(O)Cn1cnnn1,,inactive,inactive,inactive,inactive,inactive,inactive,inactive,,inactive,inactive,inactive,inactive,inactive,inactive,inactive,inactive,inactive,inactive,inactive
O=C(O)c1cccc(C(=O)O)c1,inactive,inactive,inactive,inactive,inactive,inactive,inactive,,inactive,inactive,inactive,inactive,inactive,inactive,inactive,inactive,inactive,,,
CC(N)=O,,,,,inactive,,inactive,,inactive,inactive,inactive,inactive,inactive,inactive,inactive,inactive,inactive,,,
COc1ccc(COC(C)=O)cc1,inactive,inactive,inactive,inactive,inactive,inactive,inactive,inactive,,inactive,inactive,inactive,inactive,inactive,inactive,inactive,inactive,,,
c1cnc2cc3c(cc2n1)C1CNCC3C1,inactive,inactive,,inactive,inactive,inactive,inactive,inactive,inactive,inactive,inactive,inactive,inactive,inactive,inactive,inactive,inactive,,,
